KDM5B inhibitor: inhibitors of human KDM5B histone demethylase | AID 1347165 | Q9UGL1 | 2.6% of 220,000 active | KDM5B demethylase, FDH-coupled NADH fluorescence (FDH is formaldehyde dehydrogenase) | Potency, µM (top dose mostly 57.7 µM), usual class: inhibitors; note: nearly all actives have a fitted effect of over 70% in size
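Inhibition is measured as reduced NADH fluorescence generation from FDH coupling to formaldehyde release. Truncated KDM5BΔAP at 200 nM final acts on H3K4me3 peptide (12.5 µM in substrate mix) in pH 7.5 HEPES buffer with Tween-20, 30 min, room temperature.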
SNCA expr inh: SNCA gene expression inhibition. HEK-293 SNCA-luciferase knock-in, luminescence, 24 h. Potency, µM (titrated, usually from 57.2 µM), usual class: inhibitors. 0.17% of 140,000 active; note: nearly all actives have a fitted effect of over 45% in size
SNCA viab count: counter-screen for SNCA expression inhibitors: cell viability; HEK-293-SNCA-luc viability, GF-AFC fluorescence, 24 h; Potency, µM (doses to about 57.1 µM), actives largely listed as cytotoxic; 0.12% of 150,000 active; note: nearly all actives have a fitted effect of over 30% in size
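Cytotoxicity counterscreen: after 24 h compound treatment of genome-edited SNCA-luciferase HEK-293 cells, live-cell protease substrate GF-AFC read by fluorescence after 30 min; activity scaled between DMSO (0%) and medium-only (-100%), curves Hill-fitted.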
IP6K1 inh: blocks human inositol hexakisphosphate kinase 1; Q92551; IP6K1 kinase, ADP-Glo luminescence, 2 h; stronger effect = lower value; activity change, % (series mostly up to about 58 µM); 0.81% of 140,000 active; in the data active = activity change below about -25%
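ADP-Glo luminescence measures ADP made by human IP6K1 during a 2 h RT reaction with ATP/IP6 (mix at 1.3 mM/130 uM); top library doses 57.5 and 19.1 uM final.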
Hits are given with their value; i = inactive; ? = inconclusive; nt = not tested or not shown. In the library only some 2.8% were active in any assay of this set; here they are far more common. Unless noted, calls come from the whole dose curve; as a rule, active = well fitted curve in the direction sought with a large enough effect; inconclusive = small, poorly fitted or top-dose-only effect, or another doubt; inactive = no such curve, though single readings can be large; an effect the other way counts as inactive or inconclusive.

SMILES	KDM5B inhibitor	SNCA expr inh	SNCA viab count	IP6K1 inh
C[C@]12CCC(=O)C=C1CC[C@@H]1[C@H]3CC[C@](C)(O)[C@@]3(C)CC[C@@H]12	nt	i	?	i
O=C(C1CCCCC1)N1C[C@@H]2C[C@H](C1)c1c(/C=C/c3ccc(Cl)cc3)ccc(=O)n1C2	25.1µM	i	i	i
CN(C)Cc1ccccc1-c1ccc2n(c1=O)C[C@H]1C[C@@H]2CN(C(=O)C2CCCCC2)C1	35.5µM	i	i	i
C=CCN(C)C[C@H]1CN2CC[C@H]1C[C@@H]2CNC(=O)Nc1ccsc1	i	i	i	i
O=C1CO[C@H]2CN(Cc3ncc[nH]3)C[C@H]2N1Cc1ccncc1	35µM	i	i	i
O=C1Nc2ccccc2CC12CCN(Cc1ccccn1)C2 (stereo not given)	31.6µM	i	i	i
O=C(c1ccccc1)N1C[C@@H]2C[C@H](C1)c1c(/C=C/c3ccc(Cl)cc3)ccc(=O)n1C2	35µM	i	i	i
O=c1c2ccccc2nc(/C=C/c2cccc3ccccc23)n1-c1ccccc1Cl	?	?	?	i
CC(=O)N1CCC2(C1)N=C(c1cccnc1)C(=O)N2 (stereo not given)	35µM	i	i	i
O=C(c1cnccn1)N1[C@H]2CC[C@@H]1c1cnc(-c3ccc(F)cc3)nc1C2	i	i	i	i
CN1c2ncccc2CN(Cc2ccccc2)CC[C@H]1CO	32µM	i	i	i
COc1cc2c(cc1OCc1ccccc1)N(C(=O)COc1ccccc1C(N)=O)CC21CCN(C)CC1	i	?	?	i
Cc1nc(-c2ccc(N(C)C)cc2)cc([C@H]2CN3CC[C@H]2C[C@@H]3CNC(=O)c2ccccc2)n1	25µM	?	?	i
COc1cc2c(cc1Oc1ccccc1)NC(=O)C21CCN(c2ncccn2)CC1	?	i	i	i
c1cncc(C2=NOC3(CCN(C4CCCCC4)CC3)C2)c1	i	i	?	i
CCn1cc(CN2CCN(C(=O)Cc3cccs3)CC2)ccc1=O	12.6µM	i	i	i
CCCS(=O)(=O)Nc1ccc(=O)n2c1[C@@H]1C[C@@H](CN(S(=O)(=O)c3ccc(OC)cc3)C1)C2	22.4µM	i	i	i
CC[C@H]1CN2CC[C@H]1C[C@@H]2CNC(=O)c1ccc2ccccc2c1	i	i	i	i
COc1cc2c(cc1Oc1ccccc1)NC(=O)C21CCN(c2ncc(C(C)C)cn2)CC1	28.2µM	i	i	i
COc1ccccc1-c1cc([C@H]2CN3CC[C@H]2C[C@@H]3COC(=O)NC2CCCCC2)nc(C)n1	28.2µM	?	i	i
C[C@@]1(C(=O)O)CC[C@]2(C)CC[C@]3(C)C4=CC(=O)c5cc(O)c(O)cc5[C@]4(C)CC[C@@]3(C)[C@@H]2C1	nt	nt	i	i
Cc1c(Cl)cccc1NC(=O)CN1C(=O)CN=C(c2ccccc2)c2cc(Cl)ccc21	i	nt	nt	nt
COc1cc2c(cc1OC1CCCC1)NC(=O)C21CCN(C(=O)c2cccc(C#N)c2)CC1	i	i	i	i
CO[C@H]1C[C@H](O[C@H]2CC[C@]3(C=O)[C@H]4CC[C@]5(C)[C@@H](C6=CC(=O)OC6)CC[C@]5(O)[C@@H]4CC[C@]3(O)C2)O[C@H](C)[C@H]1O	nt	nt	i	i
Cc1nc(-c2ccc(C(F)(F)F)cc2)cc([C@H]2CN3CC[C@H]2C[C@@H]3CNC(=O)CCC(=O)O)n1	i	i	i	i
SMILES	KDM5B inhibitor	SNCA expr inh	SNCA viab count	IP6K1 inh
CCN1Cc2ccccc2NC(=O)C12CCNC2 (stereo not given)	56.2µM	i	i	i
COc1ccc(-c2ccc3n(c2=O)C[C@H]2C[C@@H]3CN(S(C)(=O)=O)C2)cc1	40µM	i	i	i
CSCC(=O)N1C[C@@H]2C[C@H](C1)c1ccc(-c3ccccc3CN(C)C)c(=O)n1C2	32µM	i	i	i
O=C(O)C1=NOC2CN(CC3CCNC3)CC12 (stereo not given)	141µM	i	i	i
O=C(c1ccncc1)N1CC2CCC(C1)N2Cc1ccc(Cl)cc1	i	i	i	i
C#CC1(O)CCC2C3CCC4=CC(=O)CCC4=C3C=CC21C (stereo not given)	nt	nt	i	i
Cc1nc(-c2ccco2)cc([C@H]2CN3CC[C@H]2C[C@@H]3CNC(=O)Nc2ccccc2)n1	?	?	i	i
CCC(CC)c1cc([C@H]2CN3CC[C@H]2C[C@@H]3CNC(=O)c2ccccc2)nc(-c2ccncc2)n1	i	i	i	i
COc1ccc([C@@H]2CN(C(=O)C(=O)c3ccco3)[C@@H]3C4CCN(CC4)[C@@H]32)cc1	i	i	i	i
NC(Cc1ccc(Cl)cc1)c1ccccc1 (stereo not given)	i	nt	nt	nt
O=c1c(C2CCCCC2)ccc2n1C[C@H]1C[C@@H]2CN(S(=O)(=O)c2ccccc2)C1	31.6µM	i	i	i
CC[C@H]1CN2CC[C@H]1C[C@@H]2COC(=O)Nc1cccc2ccccc12	31.6µM	i	i	i
Cc1ccccc1-c1ccc2n(c1=O)C[C@H]1C[C@@H]2CN(C(=O)c2cnccn2)C1	i	i	i	i
Cc1nc(-c2ccco2)cc([C@H]2CN3CC[C@H]2C[C@@H]3CNC(=O)C2CCCCC2)n1	32µM	i	i	i
CCOC(=O)c1c(C)n(Cc2ccccc2)c2ccc(OC(C)=O)cc12	i	nt	nt	nt
Cn1nc2n(c1=O)CCC(NC(=O)c1nn(C)c3ccccc13)CC2 (stereo not given)	18µM	i	i	i
CN1CCN(C(=O)Cc2c[nH]c3ncc(-c4ccsc4)cc23)CC1	40µM	i	i	i
Cc1ncc2c(c1CNCC1(O)CNCCOC1)CCNC2 (stereo not given)	28.2µM	?	i	i
Cc1nc(-c2ccco2)cc([C@H]2CN3CC[C@H]2C[C@@H]3CNC(=O)NC2CCCCC2)n1	32µM	i	i	i
CSCC(=O)N1C[C@@H]2C[C@H](C1)c1ccc(-c3cccc(C(F)(F)F)c3)c(=O)n1C2	35µM	i	i	i
CN(C)CC(=O)Nc1ccc2n(c1=O)C[C@H]1C[C@@H]2CN(S(=O)(=O)c2ccccc2)C1	?	?	i	i
O=C(Nc1ccc(=O)n2c1[C@@H]1C[C@@H](CN(C(=O)c3ccc(F)cc3)C1)C2)C1CCCCC1	i	i	i	i
Cc1nc2cc([N+](=O)[O-])ccc2c(=O)n1-c1cccc(Br)c1	i	nt	nt	nt
Cc1ccc2c(n1)N(C)[C@H](CO)CCN(Cc1ccco1)C2	?	i	i	i
O=C(Cc1ccccc1)N1[C@H]2CC[C@@H]1c1cnc(-c3ccccc3)nc1C2	i	i	i	i
O=C(NCc1cccnc1)[C@H]1CN2CCC1C[C@@H]2Cn1cc(-c2ccc(-c3ccccc3)cc2)nn1 (stereo not given in full)	i	i	i	i
CC(=O)N1CCC2(CC1)CC(c1cccnc1)=NO2	18µM	i	i	i
COc1cc2c(cc1OCc1ccccc1)NC(=O)C21CCN(c2ncccn2)CC1	?	i	i	i
O=C(O)CCCC(=O)N1C[C@@H]2C[C@H](C1)c1ccc(-c3ccc(Cl)cc3)c(=O)n1C2	40µM	i	i	i
CCCS(=O)(=O)Nc1ccc(=O)n2c1[C@@H]1C[C@@H](CN(C(=O)Nc3ccc(OC)cc3)C1)C2	28.2µM	i	i	i

Compound activity from PubChem.
